From PubChem
Pf growth 48h – inhibits P. falciparum growth in the first generation, 48 h; P. falciparum luciferase growth in erythrocytes, 48 h; Potency, µM (series often up to 28.7 µM), hits mostly inhibitors; 5.9% of 310,000 active; AID 504832
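Compounds are pin-transferred into medium, infected erythrocytes (2% hematocrit, 0.1% parasitemia final) are added, and plates sit one parasite generation at 37 C in 5% CO2. Detection reagent is then added and luminescence measured.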
HCMV antiviral – blocks human cytomegalovirus replication | 4.5% of 410,000 active | AID 1259415 | activity change, negative = inhibition, % at 57.5 µM | HFF cells, HCMV-luciferase reporter, 72 h; hits give low values; in the data active = activity change below about -60%; inconclusive = no clear call, values can overlap the other calls; inactive = above about -39%
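Cell-based, HFFs, 1000 cells/well, 16 h 37C; cpds in DMSO + HCMV-luc, MOI 1 PFU/cell; 72 h 37C; OneGlo luminescence after 5 min RT; norm. to buffer vs Salinomycin 10uM.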
HCV inh – HCV inhibition | AID 651820 | 3.4% of 340,000 active | Potency, µM (doses to about 41.8 µM), most hits filed as inhibitors | Huh7.5.1 HCVcc-Cre infection, luciferase reporter, 44 h
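Antiviral activity was scored by luciferase reporter output from cells infected with HCVcc-Cre (~0.5 moi) in presence of compound, 44 h infection period, cells seeded 1,000/well 4 h prior.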
Pf growth 96h – inhibits malaria parasite growth, 96 h; P. falciparum luciferase reporter growth, 96 h; Potency, µM (titrated, usually from 28.7 µM), hits mostly inhibitors; 6.9% of 320,000 active; AID 504834
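96 h incubation, 37 C, 5% CO2, of luciferase-reporter P. falciparum-infected RBCs (2% hematocrit, 0.05% parasitemia final) with test compounds; endpoint luminescence.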
Hits are given with their value; n = inactive; u = inconclusive; x = no result given. Rows were chosen to be rich in hits. Some 13% of all compounds tested hit in one or more screens of this group. Unless noted, calls come from the whole dose curve; as a rule, active = well fitted inhibition curve with a large enough effect; inconclusive = small, poorly fitted or top-dose-only effect, or another doubt; inactive = no such curve, though single readings can be large or run the other way.

SMILES | Pf growth 48h | HCMV antiviral | HCV inh | Pf growth 96h
CCN1CCN(S(=O)(=O)c2ccc(Cl)c(C(=O)Nc3cc(Cl)ccc3N3CCOCC3)c2)CC1 | u | n | u | 13µM
Cc1cc(C)c2c(CC(=O)N(Cc3ccc(Cl)cc3)Cc3ccco3)coc2c1 | x | n | x | x
O=C(Cn1cnc2ccccc2c1=O)Nc1ccc2c(c1)OCO2 | n | n | n | n
CC/C(=N\NC(=S)Nc1cc(C)ccc1C)c1ccc(OC(F)F)cc1 | u | n | 13µM | u
Cc1cccc(C)c1OC(=O)CSc1nnc(-c2cccs2)o1 | x | n | x | x
COc1ccc(OC)c(N/C(=N/c2nc(C)cc(C)n2)NC(C)=O)c1 | n | n | n | n
COc1cccc(CN(C)C(=O)/C=C/c2ccc(S(=O)(=O)N3CCCCCC3)cc2)c1 | 12µM | n | u | 12µM
COc1ccc(-c2onc(C)c2C)cc1S(=O)(=O)Nc1ccc(OC(F)(F)F)cc1 | x | n | x | x
CSc1nn(Cc2ccc(F)cc2)c(N(C(C)=O)C(C)=O)c1S(=O)(=O)c1ccccc1 | x | n | x | x
COC(=O)CN=C1OC(=O)N2C(=O)C3=C4[C@@H](C[C@H]5C(=O)N(c6ccccc6)C(=O)[C@H]5[C@H]4[C@@]12Cc1ccccc1)[C@H]1C(=O)N(c2ccccc2)C(=O)[C@H]1[C@H]3C | 12µM | n | n | u
COc1cccc(C(=O)OC(C)C(=O)Nc2ccc3c(c2)OCO3)c1 (stereo unspecified) | n | n | u | n
COc1ccc(-n2nnc(-c3nsc(NC(=O)c4cccc(C)c4)n3)c2C)cc1OC | x | -100.0 | x | x
CCN(CC)CCC#CC(O)(c1ccccc1)c1ccccc1 | n | n | n | 9.3µM
COc1ccc(F)c(CN2CCC(N3CCC(C(=O)N4CCOCC4)CC3)CC2)c1 | n | u | n | n
O=C(CCN1C(=O)/C(=C/c2ccccc2Cl)SC1=S)N1CCOCC1 | 13µM | n | 5.6µM | u
CN=C(c1ccc(C)cc1)n1c(=S)nc(-c2ccc(C)cc2)n(C)c1=S | u | n | n | u
Cc1cccnc1NC(=O)c1ccc2c(c1)OCO2 | n | n | n | n
O=C(N1CCN(c2ccccn2)CC1)C(Cl)(Cl)Cl | 9.28µM | n | n | n
O=S(=O)(NCc1csc(-c2ccccc2)n1)c1ccccc1 | x | n | x | x
Cc1cccc(OCc2nc(CC(=O)Nc3ccc(Cl)cc3)cs2)c1 | x | n | x | x
CCCCCCn1c(N)c(C(=O)NCCN2CCOCC2)c2nc3ccccc3nc21 | 9.3µM | n | u | u
CCOc1ccccc1NC(=O)CCc1c(C)nc2c3cccnc3nn2c1C | x | n | x | x
CN(c1ccccc1)S(=O)(=O)c1ccc(NC(=O)c2nc(S(C)(=O)=O)ncc2Cl)cc1 | n | -111 | 10µM | n
CSC1SCC2C(=O)N(C)C(C(C)C)C(=O)OCC(NC(=O)c3cnc4ccccc4n3)C(=O)NC(C)C(=O)N(C)C1C(=O)N(C)C(C(C)C)C(=O)OCC(NC(=O)c1cnc3ccccc3n1)C(=O)NC(C)C(=O)N2C (stereo unspecified) | x | -99 | u | x
COc1ccccc1CNC(=O)CCC1N=C2c3ccccc3N=C(SCc3ccc(C)cc3C)N2C1=O (stereo unspecified) | x | n | x | x
SMILES | Pf growth 48h | HCMV antiviral | HCV inh | Pf growth 96h
Cc1ccc2c(c1)c1c(c(=O)n(Cc3ccccc3)c(=O)n1CC(=O)NCc1ccccc1Cl)n2C | x | n | x | x
O=C(NC(C(=O)N/N=C/c1c2ccccc2cc2ccccc12)c1n[nH]c(=O)c2ccccc12)c1ccccc1 (stereo unspecified) | 12µM | n | 2.5µM | 13µM
Cc1ccc(C(=O)CCNc2ccc(Cl)cc2)o1 | x | n | n | 10.4µM
CC1(C)SC(=S)N(NC(=O)Nc2cccc3ccccc23)C1N(O)C(=O)Nc1ccccc1 (stereo unspecified) | u | -75 | u | u
COc1ccc2c3c(n(C)c2c1)[C@H](CO)N(Cc1nccs1)CC31CCN(C(=O)CN(C)C)CC1 | x | n | x | x
CC(C)CCNC(=O)C(=O)Nc1c2c(nn1-c1ccc(Cl)cc1)CSC2 | x | n | x | x
CC(O)c1cccc(NC(=O)CC(c2ccccc2)c2ccccc2)c1 (stereo unspecified) | n | n | n | u
CN(C)CCCN1C(=O)C2CCc3[nH]c4ccccc4c3C2C1=O (stereo unspecified) | n | n | n | 2.94µM
COc1ccc(C(=O)NC(=S)NNC(=O)c2ccc(C)cc2)cc1 | x | n | u | x
O=C(CN(CC1CCCO1)C(=O)c1nsc(Cl)c1Cl)NC1CCCC1 (stereo unspecified) | n | -66 | n | u
CSc1ccc(CCNC(=O)c2c(C)oc3ncn(C)c(=O)c23)cc1 | x | n | x | x
O=C(/C=C/c1cccc([N+](=O)[O-])c1)NC(=S)Nc1cccc(NC(=O)c2ccccc2Cl)c1 | 13µM | -74 | n | n
Cc1ccc(Cl)cc1N1CCN(C(=O)C2CCN(c3nnc(-n4cccc4)s3)CC2)CC1 | 13µM | u | 13µM | u
CCOc1ccc(C(=O)Nc2cnn(Cc3ccc(Cl)c(Cl)c3)c2)cc1 | n | -70 | 13µM | u
COc1cccc(N2CCN(C(=O)c3cccn3-c3nnc(N4CCCC4)s3)CC2)c1 | x | n | x | x
COc1cc(Nc2ncc3c(n2)CCN(Cc2cccc(C)c2)C3)cc(OC)c1 | x | n | x | x
CCn1c(=O)c2cc(C(=O)N(C)c3cc(Cl)c(OC)cc3OC)sc2c2ccccc21 | x | n | x | x
CCOc1ccccc1NC(=O)CSc1c(C)cnc2c1c(=O)n(C)c(=O)n2C | x | n | x | x
Cc1cccc(N(Cc2ccccc2)C(=O)c2ccc(F)c(S(=O)(=O)N3CCOCC3)c2)c1 | 12µM | n | u | 12µM
COc1cccc(NC(=O)CCNS(=O)(=O)c2ccc3c(c2)CCCC(=O)N3)c1 | x | n | x | x
COc1ccc(-c2csc(NC(=S)NC(=O)c3ccc(S(=O)(=O)N(C)C)cc3)n2)cc1OC | 13µM | u | u | u
C=CCNC(=S)NC1CC(C)(C)NC(C)(C)C1 | n | n | n | 10µM
CC(C)(C)N1C(=O)[C@H]2[C@@H](c3ccc(Br)cc3)N3C(=O)N(c4ccc(Br)cc4)C(=O)[C@@]3(Cc3ccccc3)[C@H]2C1=O | u | x | 7.94µM | u
CCN(CC)CCOC(=O)c1ccc(NC(=O)c2cn(-c3ccccc3)nc2-c2cccs2)cc1 | u | n | 7.9µM | u
CSc1cc(/C=N/O)c(SC)s1 | n | n | 10µM | n
SMILES | Pf growth 48h | HCMV antiviral | HCV inh | Pf growth 96h
O=C(Nc1ccccc1)N(Cc1ccccc1)Cc1ccccc1 | n | n | n | n
CCOC(=O)c1sc2ccccc2c1S(=O)(=O)Nc1cccc(C(F)(F)F)c1 | x | n | x | x
COc1ccc(-n2nc(C(=O)NCCc3ccc(Cl)cc3)c3c4ccccc4n(C)c3c2=O)cc1 | x | n | x | x
Cc1ccc(-n2c(Cc3cccn3C)nnc2SCC(=O)Nc2ccc3c(c2)OCO3)cc1 | 14.7µM | n | n | u
CCOC(=O)c1ccc(NS(=O)(=O)c2cc3c(cc2C)n(C)c(=O)c(=O)n3C)cc1 | x | n | x | x
N#Cc1ccc(NC(=O)Cn2cnc(S(=O)(=O)N3CCCCC3)c2)cc1 | n | n | n | u
Cc1cc(NC(=O)C2CC(c3ccc(F)cc3)=NO2)no1 (stereo unspecified) | x | n | n | 5.2µM
Cc1ccc(NC(=O)CSc2nc3ccccc3c(=O)n2CC2CCCO2)cc1 (stereo unspecified) | n | n | n | u
CCOc1ccc(/C=C2\SC(=S)N(CCCC(=O)NCCCN3CCOCC3)C2=O)cc1 | u | -95 | n | n
